Only some compounds are listed: those with a hit (about 3.7% of all), similar ones and a draw of the others.
BoNT A protease: inhibitors of Botulinum neurotoxin A light chain protease; multiplex microsphere protease substrate cleavage, flow cytometry; inhibition, % at 10 µM; 0.17% of 360,000 active; further: plate controls were buffer without enzyme for full effect and enzyme alone for no effect
BJeLR viability: kills HRASV12-expressing BJeLR cells; inhibition, % (no concentration beside the values); 0.17% of 300,000 active; BJeLR (HRASV12) viability, CellTiter-Glo ATP luminescence, 48 h; in the data active means inhibition above about 50%; inconclusive means no clear call, values can overlap the other calls
BH1578 lux ind: inducers of Vibrio cholerae quorum light production without autoinducers | V. cholerae BH1578 lux reporter, luminescence, 6 h | activation, % at 18.7 µM | 0.16% of 350,000 active | AID 588436; in the data active means activation mostly above about 9.7%, no sharp cut-off; inconclusive means no clear call, values can overlap the other calls; inactive means mostly below about 3.7%
BoNT F protease: blocks Botulinum neurotoxin F light chain protease. Multiplex microsphere protease cleavage assay, flow cytometry. inhibition, % at 10 µM. 0.22% of 360,000 active; in the data active means inhibition above about 35%, passing the limit was not always enough; inconclusive means no clear call, values can overlap the other calls; further: plate controls were buffer without enzyme for full effect and enzyme alone for no effect
Anthrax LF inh2: inhibitors of Bacillus anthracis lethal factor protease; inhibition, % at 10 µM; multiplex microsphere protease cleavage assay, LF; 0.12% of 360,000 active; P15917; AID 588501; further: plate controls were buffer without enzyme for full effect and enzyme alone for no effect
Target sequence (P15917 whole entry, looked up): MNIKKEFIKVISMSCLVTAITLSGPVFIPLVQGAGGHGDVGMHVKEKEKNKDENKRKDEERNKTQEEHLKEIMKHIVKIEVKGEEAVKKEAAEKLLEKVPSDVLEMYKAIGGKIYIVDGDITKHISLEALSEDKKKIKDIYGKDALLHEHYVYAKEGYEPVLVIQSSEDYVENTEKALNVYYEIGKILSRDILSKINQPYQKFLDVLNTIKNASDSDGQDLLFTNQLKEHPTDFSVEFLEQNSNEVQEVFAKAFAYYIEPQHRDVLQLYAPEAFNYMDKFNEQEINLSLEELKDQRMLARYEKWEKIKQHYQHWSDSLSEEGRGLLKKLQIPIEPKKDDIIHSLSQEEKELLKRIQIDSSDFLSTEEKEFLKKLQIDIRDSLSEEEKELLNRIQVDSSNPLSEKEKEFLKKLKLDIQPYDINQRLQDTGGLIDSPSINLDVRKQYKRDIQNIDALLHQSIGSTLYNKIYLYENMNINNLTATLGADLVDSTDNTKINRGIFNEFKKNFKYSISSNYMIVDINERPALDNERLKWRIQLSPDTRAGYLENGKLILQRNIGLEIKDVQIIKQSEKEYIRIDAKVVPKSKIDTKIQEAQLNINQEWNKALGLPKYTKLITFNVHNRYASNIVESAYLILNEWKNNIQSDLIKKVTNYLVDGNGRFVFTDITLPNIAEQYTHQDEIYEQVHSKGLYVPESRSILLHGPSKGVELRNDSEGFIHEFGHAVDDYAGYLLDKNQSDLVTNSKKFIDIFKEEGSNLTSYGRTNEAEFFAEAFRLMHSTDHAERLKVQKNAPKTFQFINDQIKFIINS
Bead autofluor: compound fluorescence in toxin protease inhibitor counterscreen. compound autofluorescence counterscreen, microsphere flow cytometry; stronger effect = higher value. 3.1% of 360,000 active. fluorescence intensity (no concentration beside the values); in the data active means fluorescence intensity above about 16000; inconclusive means no clear call, values can overlap the other calls
* = called active by the depositor; i = inactive; ? = inconclusive; nt = no result shown. Unless noted, no stated cut-off is given here; in the data, active means inhibition above about 30%; inconclusive means no clear call, values can overlap the other calls; inactive means below that.

SMILES	BoNT A protease	BJeLR viability	BH1578 lux ind	BoNT F protease	Anthrax LF inh2	Bead autofluor
COCCNc1nc(-c2ccccc2CO)c2sc(-c3ccccc3)cc2n1	5.7	nt	0.3	0.9	3.7	3463
Cc1cccn2c(=O)c(C=O)c(N3CC(C)OC(C)C3)nc12 (stereo not given)	0.4	15.6	-0.4	-1.0	-4.8	3926
CCN(CC(=O)Nc1ccc(OC)cc1)C(=O)C1CC(=O)N(Cc2ccccc2)C1 (stereo not given)	0.6	nt	1.1	2.4	-1.9	3488
C[C@H]1O[C@H]1P(=O)(O)O	-0.4	-12.0	29.2*	0.4	-7.7	4401
Cc1ccc(C)c(C(O)c2ncc(-c3cccc(F)c3)[nH]2)c1 (stereo not given)	-0.1	nt	-0.5	-3.8	4.5	3984
CCc1cccc(NC(=O)C2CCCN2S(=O)(=O)c2cccc3cccnc23)c1 (stereo not given)	2.5	7.5	i	-0.1	-0.1	4092
COc1ccccc1/C=C/C=C1N=C(/C=C/c2ccc(Cl)cc2)OC/1=O	8.5	-9.8	-0.2	7.4	4.9	10751
COc1cccc(C(=O)N2CCCN(C)CC2)c1OC	3.8	3.9	-0.2	37.3*	15.7	3084
Cn1cc(/C=C/C(=O)c2ccccc2)c2ccccc21	1.0	-1.7	5.0	-2.6	3.1	6455
Cc1c(C(=O)N2CCc3ccccc32)oc2c1C(=O)CC(C)(C)C2	2.1	nt	-0.3	0.9	0.1	23325*
Cc1cc(O)ccc1-c1cccc2nccn12	-0.6	nt	-1.2	-6.5	0.1	3631
CC(C)(C)NC(=O)C(c1ccc(O)cc1)N(Cc1ccc2c(c1)OCO2)C(=O)CCl (stereo not given)	-0.2	nt	-5.0	-3.7	-4.3	4052
CC(=O)Oc1ccc2c(c1)C(=O)CCCCCC(=O)O2	0.0	nt	-2.6	-3.1	-0.1	2837
COc1ccc(S(=O)(=O)N2CCN(C(=O)c3cccnc3)CC2)cc1OC	0.9	-5.3	-0.4	-1.7	10.1	3565
CC(=NO)C1CCC2C3CCC4=CC(=NO)CCC4(C)C3C(O)CC12C (stereo not given)	-0.4	nt	16.7*	2.0	-2.3	3046
COc1cc(C(=O)NCC(c2ccco2)N2CCCC2)ccc1OCc1c(C)noc1C (stereo not given)	-1.5	-27.2	i	-3.3	-1.5	23986*
Cc1ccc(Cn2ccc(NC(=O)c3cc(-c4ccc(F)cc4)on3)n2)cc1	-1.4	7.1	-2.5	-2.7	0.3	24044*
CCCC(=Nc1ccc(N)cc1)C1=C(O)C(C(=O)OC)C(C)(C)CC1=O (stereo not given)	?	7.6	-1.8	0.2	-1.3	23098*
O=C(Nc1ccc2c(c1)OCCO2)C1CCN(c2nnnn2-c2ccccc2)CC1	0.7	-2.7	1.3	2.8	0.9	16234*
COc1ccc(N(CC(O)CN2CCCCC2)S(=O)(=O)c2ccc(C)cc2)cc1 (stereo not given)	?	-1.9	-3.1	4.0	-13.3	20804*
Cc1c(C(=O)NCc2cccnc2)oc2c1C(=O)CC(C)(C)C2	7.2	1.9	i	8.2	0.5	21305*
OC[C@@H]1CN(Cc2ccncc2)C[C@H](n2cnc3c(N4CCOCC4)ncnc32)O1	-0.2	nt	i	-4.8	-10.0	3652
CN1CCN(C(=O)COc2ccc(S(=O)(=O)NC3CCCCC3)cc2Cl)CC1	1.3	-5.0	1.6	2.7	-1.0	6348
CCOc1ccc(N=Cc2c(O)n(C(C)(C)C)c(=O)[nH]c2=O)cc1	-0.4	-2.0	-2.2	-2.8	-2.4	23346*
Cn1c(SCc2nc3ccccc3[nH]2)nnc1-c1cccnc1	?	5.9	i	-2.1	2.7	20145*
SMILES	BoNT A protease	BJeLR viability	BH1578 lux ind	BoNT F protease	Anthrax LF inh2	Bead autofluor
CCNc1nc(NC(C)C)nc(NS(=O)(=O)c2ccc(N)cc2)n1	-1.6	-1.1	i	-6.0	0.2	17274*
Cc1cc2c(c(=O)n1CCc1ccccc1)C(c1ccco1)C(C#N)=C(N)O2 (stereo not given)	-0.9	5.9	i	-1.9	-1.2	23680*
Cc1ccc(OCCNC(=O)Cn2cnc3c(=O)n(C)c(=O)n(C)c32)cc1C	-1.2	-1.9	i	-2.7	-1.7	22531*
Cc1nc2ccc(Cl)cc2nc(C)/c1=N\O	0.1	3.2	-0.6	-6.0	5.4	2982
O=C1NC[C@@H](CCCCN2C[C@H](Cc3ccccc3)N(CCc3ccc(O)cc3)C(=O)C2=O)N(CC2CCCCC2)C1=O	0.1	nt	nt	0.0	2.6	5988
CCNc1nc(NC(C)C)nc(NS(=O)(=O)c2ccc(Cl)cc2)n1	1.1	9.6	5.9	-0.6	-1.1	22725*
Cc1cc(=O)[nH]c(SCc2nnc(-c3ccccc3)o2)n1	-0.4	-7.4	-0.3	-3.6	-1.3	3015
COc1ccc(N(CC(O)CN2C(=O)NC(C)(C)C2=O)S(=O)(=O)c2ccc(C)cc2)cc1 (stereo not given)	1.3	-1.0	-6.2	2.1	2.6	23111*
CC(=NCCN1CCCCC1)c1c(O)n(-c2ccc(Cl)cc2)c(=O)[nH]c1=O	-4.8	-6.3	i	-5.0	-3.5	24548*
N/C(=N\OC(=O)COc1ccc(Br)cc1)c1ccncc1	-0.8	-1.0	0.1	-5.1	2.1	2463
CC(Sc1nc(-c2ccccc2)cc(=O)[nH]1)C(=O)O (stereo not given)	-5.2	-2.0	-2.2	-7.7	-4.4	24389*
O=C(Oc1cccnc1)c1cc(S(=O)(=O)N2CCCCC2)ccc1Cl	4.7	-11.1	16.4	7.0	-0.2	21012*
CCOC(=O)[C@]12CCC=C1N(Cc1ccc(Cl)cc1Cl)C(=O)[C@H](CC(=O)N1CCSCC1)C2	0.1	nt	nt	10.2	-12.2	4479
CNc1nc(Cl)c(SC)c(NCc2cccc(OC)c2)n1	-3.5	-12.3	-0.5	48.1*	-1.1	4483
Cc1cc(C(=O)N2CCN(c3ccccc3Cl)CC2)c(C)o1	1.5	nt	-0.4	6.2	5.0	3680
COc1ccc(C(=O)NN2CCCCC2)cc1OC	?	0.2	1.1	2.1	2.3	22220*
Cc1ccc(C)n1-c1ccc(C(=O)N2CCOCC2)cc1	?	-5.9	1.3	-0.7	-0.7	22385*
c1ccc(N2CCN(c3nc(-c4ccccn4)nc4ccccc34)CC2)cc1	-0.4	0.2	i	-10.7	-4.8	3108
Fc1ccccc1/C=C1\CCCC2=C1Nc1nnnn1C2c1ccccc1F (stereo not given)	-0.2	4.1	-1.4	1.4	0.6	22685*
CC1CCN(C(=O)C(=O)c2cn(CC(=O)N3CCCCCC3)c3ccccc23)CC1	37.2*	-0.8	i	8.1	37.6*	6694
Cc1ccc(CN2CC(N3CCN(CC4CC4)CC3)CS2(=O)=O)cc1 (stereo not given)	0.8	nt	nt	-3.5	-6.1	5828
COC(=O)c1ccc(COc2cccn3c(N(C)C(=O)CCC4CCCC4)c(C)nc23)cc1	-0.6	nt	-0.7	-1.2	-0.7	3534
O=C(COC(=O)c1n[nH]c2ccccc12)NC(=O)NC12CC3CC(CC(C3)C1)C2	?	-0.6	i	2.5	-1.6	19573*
O=C(NNS(=O)(=O)c1ccccc1[N+](=O)[O-])c1ccc(O)cc1	-1.0	-4.1	-5.3	-4.8	0.4	24381*
Cc1ccc(-c2nn(C)c(=O)c3ccccc23)cc1CO	0.2	-6.9	16.7*	-2.0	-3.9	2307
OC[C@@H]1CN(Cc2cccc(C(F)(F)F)c2)C[C@H](n2cnc3c(NCc4ccncc4)ncnc32)O1	-0.6	nt	-0.7	-4.5	-5.4	4141
